Assay results: the supplement of paper PMC6555819

What was measured:
Assay in all cases: PBM binding z-score (relative to random genomic background probes); higher = stronger binding; sequences stand for … in GC…GCGATTGACAGCGTAGAATGAAGG
[1] = test system: PPARg:RXRa DBDmut IVT, anti-RXR (DBD mutation: RXRa K156A/R161A, NR concentration 270 nM, RXRa partner concentration 90 nM)
Procedure, shortened: (§1)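 Regression normalization was applied to scanned fluorescence from custom Agilent 4×180K protein-binding microarrays. Before scanning, arrays were incubated 1 h with ligand-free nuclear receptor dimers, and binding was detected with antibodies against each partner (one per run). Binding z-scores use the random background probes as reference.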

[2] = test system: PPARg:RXRa IVT, anti-PPARg (NR concentration 270 nM, RXRa partner concentration 90 nM)
Procedure, shortened: as §1

[3] = test system: PPARg DBDmut:RXRa IVT, anti-PPARg (DBD mutation: PPARg1 K132A/R137A, NR concentration 270 nM, RXRa partner concentration 90 nM)
Procedure, shortened: as §1

[4] = test system: PPARg DBDmut IVT, anti-PPARg (DBD mutation: PPARg1 K132A/R137A, NR concentration 270 nM)
Procedure, shortened: as §1

[5] = test system: PPARg homodimer (NR concentration 180 nM)
Procedure, shortened: as §1

[6] = test system: PXR:RXRa (NR concentration 270 nM, RXRa partner concentration 90 nM)
Procedure, shortened: as §1

[7] = test system: PXR homodimer (NR concentration 270 nM)
Procedure, shortened: as §1

[8] = test system: RARa:RXR (NR concentration 270 nM, RXRa partner concentration 90 nM)
Procedure, shortened: as §1

[9] = test system: RARa homodimer (NR concentration 270 nM)
Procedure, shortened: as §1

[10] = test system: RARb:RXRa (NR concentration 270 nM, RXRa partner concentration 90 nM)
Procedure, shortened: as §1

Sequence | PBM binding z-score [1] | PBM binding z-score [2] | PBM binding z-score [3] | PBM binding z-score [4] | PBM binding z-score [5] | PBM binding z-score [6] | PBM binding z-score [7] | PBM binding z-score [8] | PBM binding z-score [9] | PBM binding z-score [10]
TTACCAAGGTGAAGGACGTTGATCCCTCTGTAGA | 1.55 | 2.11 | 0.655 | -0.0196 | 0.106 | 0.213 | -0.502 | 0.474 | -0.478 | 1.26
CCGACTGGGGCAAGATTACCATAACGCACAGCCA | 2.97 | 2.41 | -0.0501 | -0.549 | -0.195 | -0.741 | -0.382 | -0.513 | -0.747 | 0.315
ATCAAAAGGTCGACGAGGTGAGTATACACCGTTT | 0.837 | 2.54 | 1.44 | 1.18 | 2.16 | 3.22 | 0.528 | 3.88 | 1.22 | 4
CGAACTAGGTCAAGGACAGTGCATCTCCGCACGC | 8.15 | 8.09 | 1.65 | 0.963 | 1.3 | 2.24 | 0.348 | 1.94 | -0.145 | 3.97
GTACCAAAGTGAATAGGTCGTTGATGAGTAGGCG | -0.402 | -0.0847 | 0.259 | -0.53 | 0.312 | -0.00367 | -0.196 | 0.176 | 0.281 | 0.279
TCTTGTAGATCCGCAGGTTAAGAAAGCTGGCCAA | 1.29 | -0.0295 | 0.383 | -0.621 | -0.223 | 0.161 | -1.09 | 0.597 | -0.725 | 0.136
CCGACTGTGGCAAAGGTTACCATACTCAGTACGA | 2.07 | 3.83 | 0.000701 | -0.266 | 1.71 | 1.84 | 0.27 | 2.56 | 0.0109 | 1.9
ATCTCTAGGTAAAAGTTCAGTGGATCCCGAGGAT | 2.25 | 3.58 | 1.28 | 1.66 | 1.32 | 2.05 | 1.71 | 1.76 | 1.18 | 2.41
ATATGTAGGTTAAGGGTCGTTCAGGTTGGTTCGC | 7.55 | 7.66 | 3.39 | 1.59 | 2.62 | 3.64 | 2.22 | 3.78 | 2.01 | 2.33
TCTCGGAGGACACGCAAGGTCAGAGCTCGACATC | 1.62 | 1.03 | -0.531 | -0.649 | 0.657 | 2.67 | 0.389 | 2.61 | 0.379 | 3.4
CGAACTAGGTCAAGGTCAAAGTCGGTTTGTGCCA | 8.45 | 8.59 | 3.32 | 1.2 | 4.39 | 5.28 | 2.59 | 5.41 | 1.57 | 4.93
AGAACGAGGGCACGCTGAGTTGTTAGCAGAGTAG | 4.03 | 3.92 | 0.505 | 0.0717 | -0.208 | 0.851 | -0.39 | 0.724 | -0.521 | 2.62
CGAACTAGGTCACAACAGGACAGTGAAGGATGAT | 8.41 | 8.69 | 2.32 | 1.05 | 1.54 | 1.85 | 0.241 | 1.87 | 0.573 | 3.79
CCAGACAGGTGAGAAGGTAACGCAGCCTCGATTA | 1.37 | 0.83 | -0.151 | -0.199 | 0.904 | 0.0317 | 0.012 | 0.312 | 0.438 | 0.806
TCGAGTAGGTTACCAATGGGGCATTGAGCTTTCT | 3.4 | 2.69 | -0.293 | -0.233 | -0.0976 | 0.039 | -0.707 | 0.00376 | -0.988 | 0.917
TCATATAGGTAAACCGGTGAAAGTCCGTAAGTTA | 4.14 | 3.35 | 0.791 | 0.416 | 0.766 | 0.768 | 0.578 | 0.953 | 0.584 | 0.426
CGTCAAAGTTCAACTAAGGTACCGTAAAGCACGC | 0.831 | 1.71 | 0.452 | 0.671 | 2.68 | 4.87 | 3.81 | 3.96 | 1.72 | 5.21
TCGAATAGGTTACCAATGGGGCATTCAGCTTTCT | 2.41 | 1.12 | 0.24 | -0.411 | 0.402 | 0.725 | 0.0437 | 0.908 | 0.281 | 1.57
CTCGAAAGGTCGTGCCCAGGTGAGTATACCAAAC | 0.771 | 1.91 | 0.249 | 0.285 | 2.38 | 3.17 | 0.0798 | 4.63 | 0.0863 | 3.91
CCGACTGTGGCAAGGTTACCATAACGCACAGCCA | 1.15 | 0.507 | -0.345 | -0.505 | 0.63 | 0.176 | 0.241 | 0.594 | 0.511 | 0.885
AGAACGAGGGCAAGGAGTTGATAGCACGGGTGGC | 2.54 | 2.09 | 1.19 | -0.462 | 0.0784 | 0.742 | 1.54 | 0.14 | -0.0474 | 2.15
TCTCGGAGGACACGAAGATCAGAGCTTTCCAGAG | 1.06 | -0.251 | -1.11 | -0.408 | -0.646 | -0.151 | -0.592 | 0.08 | -0.514 | 1.21
TCTAGTTGCTCAAAGGTCACACACTCGAAATGCG | 2.7 | 3.98 | 1.38 | 1.19 | 3.79 | 5.31 | 1.24 | 5.48 | 2.63 | 4.94
TCGAGTAGGTTACCAATGGGGCACTCAGCTTTCT | 3.78 | 3.08 | -0.534 | 0.223 | -0.453 | 0.0109 | -0.848 | 0.158 | -0.688 | 0.948
